From PubChem BioAssay AID1159580 (chemical genetic matrix, 2015)
Out of some 5,500 compounds screened, about 2,000 (36%) were called active. About 18% were inconclusive and are not listed. Cut-off read from the data, not from the text of the source: active = normalized growth mostly below about 0.91 (no sharp cut-off); inconclusive = no clear call, values can overlap the other calls; inactive = mostly above about 0.92. The list shows a part of the results.

Assay: chemical genetic growth profiling, strain panel (AID 1159580);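 note: tested at 20 µM; growth read once vehicle control cultures reached saturation at 30 °C; 1 = growth at the plate median or of vehicle wells; lower values mean less growth of the strain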
Details: growth OD

Measured: normalized growth

CCN(CC)CCOC(=O)C(c1ccccc1)c1ccccc1
inactive: S. cerevisiae deletion strains, locus YKL068W, active compounds read low 0.986 | S. cerevisiae deletion strains, locus YKL085W, strain MDH1 (second series), active compounds read low 0.994 | S. cerevisiae deletion strains, locus YKL085W, strain MDH1, active compounds read low 0.994 | S. cerevisiae deletion strains, locus YKL160W, strain elf1, active compounds read low 0.985 | S. cerevisiae deletion strains, locus YKL190W, strain CNB1, active compounds read low 0.989 | S. cerevisiae deletion strains, locus YKR001C, strain vps1, active compounds read low 1 | S. cerevisiae deletion strains, locus YKR026C, strain gcn3, active compounds read low 0.963 | S. cerevisiae deletion strains, locus YKR091W, strain srl3, active compounds read low 0.98 | S. cerevisiae deletion strains, locus YLL001W, strain dnm1, active compounds read low 0.952 | S. cerevisiae deletion strains, locus YLL026W, active compounds read low 0.971 | S. cerevisiae deletion strains, locus YLL041C, strain sdh2, active compounds read low 0.974 | S. cerevisiae deletion strains, locus YLR027C, strain aat2, active compounds read low 0.985 | S. cerevisiae deletion strains, locus YLR039C, strain RIC1, active compounds read low 1 | S. cerevisiae deletion strains, locus YLR058C, strain SHM2, active compounds read low 0.999 | S. cerevisiae deletion strains, locus YLR102C, strain apc9, active compounds read low 0.988 | S. cerevisiae deletion strains, locus YLR113W, strain HOG1, active compounds read low 0.965 | S. cerevisiae deletion strains, locus YLR221C, strain rsa3, active compounds read low 1 | S. cerevisiae deletion strains, locus YLR258W, strain gsy2, active compounds read low 0.963 | S. cerevisiae deletion strains, locus YLR262C, strain YPT6 (second series), active compounds read low 0.966 | S. cerevisiae deletion strains, locus YLR262C, strain YPT6, active compounds read low 1 | S. cerevisiae deletion strains, locus YLR268W, strain sec22, active compounds read low 0.984 | S. cerevisiae deletion strains, locus YLR320W, strain mms22, active compounds read low 1.01 | S. cerevisiae deletion strains, locus YLR330W, strain CHS5, active compounds read low 0.991 | S. cerevisiae deletion strains, locus YLR342W, strain FKS1 (second series), active compounds read low 0.988 | S. cerevisiae deletion strains, locus YLR342W, strain FKS1, active compounds read low 0.968 | S. cerevisiae deletion strains, locus YLR357W, strain rsc2, active compounds read low 0.982 | S. cerevisiae deletion strains, locus YLR370C, strain arc18, active compounds read low 0.945 | S. cerevisiae deletion strains, locus YLR371W, strain rom2, active compounds read low 1 | S. cerevisiae deletion strains, locus YLR384C, strain iki3, active compounds read low 0.97 | S. cerevisiae deletion strains, locus YLR418C, strain cdc73, active compounds read low 0.961 | S. cerevisiae deletion strains, locus YML016C, strain PPZ1, active compounds read low 0.998 | S. cerevisiae deletion strains, locus YML032C, strain rad52, active compounds read low 1 | S. cerevisiae deletion strains, locus YML120C, strain ndi1, active compounds read low 0.961 | S. cerevisiae deletion strains, locus YML124C, strain tub3, active compounds read low 0.992 | S. cerevisiae deletion strains, locus YMR058W, strain fet3, active compounds read low 0.97 | S. cerevisiae deletion strains, locus YMR078C, strain ctf18, active compounds read low 0.983 | S. cerevisiae deletion strains, locus YMR125W, strain sto1, active compounds read low 0.949 | S. cerevisiae deletion strains, locus YMR129W, active compounds read low 0.975 | S. cerevisiae deletion strains, locus YMR205C, strain PFK2, active compounds read low 0.971 | S. cerevisiae deletion strains, locus YMR223W, strain ubp8, active compounds read low 0.98 | S. cerevisiae deletion strains, locus YMR231W, strain pep5, active compounds read low 0.977 | S. cerevisiae deletion strains, locus YMR263W, strain SAP30, active compounds read low 0.991 | S. cerevisiae deletion strains, locus YMR307W, strain GAS1, active compounds read low 1.02 | S. cerevisiae deletion strains, locus YNL067W, strain RPL9B, active compounds read low 1.01 | S. cerevisiae deletion strains, locus YNL071W, strain lat1, active compounds read low 0.973 | S. cerevisiae deletion strains, locus YNL128W, strain TEP1, active compounds read low 0.968 | S. cerevisiae deletion strains, locus YNL183C, strain NPR1, active compounds read low 0.94 | S. cerevisiae deletion strains, locus YNL209W, strain ssb2, active compounds read low 0.969 | S. cerevisiae deletion strains, locus YNL233W, strain BNI4, active compounds read low 1.03 | S. cerevisiae deletion strains, locus YNL248C, strain rpa49, active compounds read low 0.976 | S. cerevisiae deletion strains, locus YNL250W, strain rad50, active compounds read low 0.99 | S. cerevisiae deletion strains, locus YNL271C, strain bni1, active compounds read low 0.984 | S. cerevisiae deletion strains, locus YNL298W, strain CLA4, active compounds read low 0.982 | S. cerevisiae deletion strains, locus YNL307C, strain MCK1, active compounds read low 0.998 | S. cerevisiae deletion strains, locus YNL322C, strain KRE1 (second series), active compounds read low 0.96 | S. cerevisiae deletion strains, locus YNL322C, strain KRE1, active compounds read low 0.987 | S. cerevisiae deletion strains, locus YNR049C, strain mso1, active compounds read low 0.96 | S. cerevisiae deletion strains, locus YNR052C, strain pop2, active compounds read low 0.98 | S. cerevisiae deletion strains, locus YOL006C, strain TOP1, active compounds read low 1.04 | S. cerevisiae deletion strains, locus YOL012C, strain htz1 0.836 | S. cerevisiae deletion strains, locus YOL147C, strain pex11, active compounds read low 0.994 | S. cerevisiae deletion strains, locus YOR001W, strain rrp6, active compounds read low 0.979 | S. cerevisiae deletion strains, locus YOR061W, strain CKA2, active compounds read low 0.999 | S. cerevisiae deletion strains, locus YOR069W, strain VPS5, active compounds read low 0.989 | S. cerevisiae deletion strains, locus YOR070C, strain gyp1, active compounds read low 0.974 | S. cerevisiae deletion strains, locus YOR080W, strain dia2, active compounds read low 0.957 | S. cerevisiae deletion strains, locus YOR083W, strain WHI5, active compounds read low 0.977 | S. cerevisiae deletion strains, locus YOR106W, strain vam3, active compounds read low 0.967 | S. cerevisiae deletion strains, locus YOR136W, strain idh2, active compounds read low 0.993 | S. cerevisiae deletion strains, locus YOR144C, strain elg1, active compounds read low 1 | S. cerevisiae deletion strains, locus YOR184W, strain ser1, active compounds read low 0.982 | S. cerevisiae deletion strains, locus YOR231W, strain MKK1, active compounds read low 0.989 | S. cerevisiae deletion strains, locus YOR265W, strain rbl2, active compounds read low 0.968 | S. cerevisiae deletion strains, locus YOR270C, strain vph1, active compounds read low 0.941 | S. cerevisiae deletion strains, locus YOR290C, strain snf2, active compounds read low 0.975 | S. cerevisiae deletion strains, locus YOR316C, strain cot1, active compounds read low 0.986 | S. cerevisiae deletion strains, locus YPL051W, strain arl3, active compounds read low 0.978 | S. cerevisiae deletion strains, locus YPL055C, strain LGE1, active compounds read low 1.02 | S. cerevisiae deletion strains, locus YPL078C, strain atp4, active compounds read low 0.965 | S. cerevisiae deletion strains, locus YPL106C, strain sse1, active compounds read low 0.931 | S. cerevisiae deletion strains, locus YPL240C, strain hsp82, active compounds read low 0.958 | S. cerevisiae deletion strains, locus YPL241C, strain CIN2, active compounds read low 0.991 | S. cerevisiae deletion strains, locus YPL256C, strain CLN2, active compounds read low 0.971 | S. cerevisiae deletion strains, locus YPR119W, strain clb2, active compounds read low 1 | S. cerevisiae deletion strains, locus YPR141C, strain kar3, active compounds read low 0.989 | S. cerevisiae deletion strains, locus YPR163C, strain tif3, active compounds read low 0.996 | S. cerevisiae deletion strains, locus YPR167C, strain met16, active compounds read low 0.987 | S. cerevisiae deletion strains, strain wtn01, active compounds read low 0.969 | S. cerevisiae strains, strain wild type, active compounds read low 0.992
